What is called inhibition is the change of the read-out against control, counted positive when it falls.

The other results are listed elsewhere or left out. A number with no mark means an inactive call. Calls of active or inactive are those of the source.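 Rule for the calls: active = inhibition above the mean of solvent-only control wells plus 3 SD, set per campaign (cut at about 25% in these data); inactive = the rest.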

A short description of this assay: blockers of IL-6 STAT3 transcription – U3A cells, luciferase, luminescence, triplicate, counter-screen for STAT1 inhibitor project (AID 1310).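 Note: 0% = IL-6 plus DMSO and 100% = IL-6 plus nifuroxazide control.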 Particulars: IL-6 STAT3 luciferase reporter, at 5.7 µM, active compounds read high, cells lacking STAT1.
On to `COC(=O)C1=CN(Cc2ccc(OC)c(OC)c2)C=C(C(=O)OC)C1c1cccs1`, for which the inhibition is -3.35%.

On to `COc1ccc(C(=O)Nc2ccccc2C(=O)N/N=C/c2ccccc2OC)cc1`, for which the inhibition was -7.2%. In the case of `Cc1ccc(C2=Nc3c(ccc4ccccc34)C(c3ccncc3)=NN2)cc1` it was -38.9%; in that of `CCOC(=O)C(=CNc1cccc(C)n1)C(=O)OCC`, 9.3%; in that of `COc1ccc(C2CC(c3cccs3)=NN2c2nc(C)c(C(C)=O)s2)cc1OC` (stereo not given), 13.4%.

`NS(=O)(=O)c1cccc(NC(=O)CSc2nc3ccccc3n2-c2ccccc2)c1`: the inhibition was -2.95%.

Regarding `O=C(CCl)N(Cc1cccc([N+](=O)[O-])c1)c1cccc(Cl)c1`, the inhibition is 47% (active). `CCOC(=O)N1CCN(C(=O)C2CCN(c3ncnc4c3sc3cccc(F)c34)CC2)CC1`: the inhibition was 4.65%. For the compound `C[C@@H]1C[C@@H]2O[C@H]2/C=C\C=C\C(=O)Cc2c(Cl)c(O)cc(O)c2C(=O)O1`, the inhibition was 70% (active). `CCOC(=O)N1CCN(C(=O)CSc2nnc(-c3c[nH]c4ccccc34)n2CCOC)CC1`: the inhibition was -4.2%.

The values above are taken from PubChem BioAssay AID1310 (The Scripps Research Institute Molecular Screening Center, 2008).
